# The supplement of paper PMC12282887
# ± gives the standard deviation of the averaged measurements.
# Columns and labels:
# Assay in all cases: promoter activity interaction Z-score (Lux/OD deviation from empty-vector control); higher = stronger promoter induction by the compound
# [1] = system: E. coli BW25113 acrABp lux reporter
# Summary of the method: (§1)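 In 384-well plates, 40 µl LB Lennox cultures of E. coli BW25113 with low-copy luxCDABE promoter reporters grew at 37°C. Optical density at 600 nm and light output were recorded every 30 min for 12 h, with windows of 0–8 h for wild type and 1–9 h for deletion strains, and wells under 10% of the median growth value were left out. Each value is a Z-transformed residual of growth-normalised luminescence fitted against a control.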
# [2] = system: E. coli BW25113 micFp lux reporter
# Summary of the method: as §1
# [3] = system: E. coli BW25113 ompFp lux reporter
# Summary of the method: as §1
# [4] = system: E. coli BW25113 robp lux reporter
# Summary of the method: as §1
# [5] = system: E. coli BW25113 soxSp lux reporter
# Summary of the method: as §1
# [6] = system: E. coli BW25113 tolCp lux reporter
# Summary of the method: as §1
# [7] = 0.11 µg/ml, genetic background: wild type
# [8] = 0.11 µg/ml, genetic background: ΔmarA
# [9] = 0.11 µg/ml, genetic background: Δrob
# [10] = 0.11 µg/ml, genetic background: ΔsoxS
# [11] = 0.21 µg/ml, genetic background: wild type
# [12] = 0.21 µg/ml, genetic background: ΔmarA
# [13] = 0.21 µg/ml, genetic background: Δrob
# [14] = 0.21 µg/ml, genetic background: ΔsoxS
# [15] = 0.43 µg/ml, genetic background: wild type
# [16] = 0.43 µg/ml, genetic background: ΔmarA
# [17] = 0.43 µg/ml, genetic background: Δrob
# [18] = 0.43 µg/ml, genetic background: ΔsoxS
# [19] = 0.86 µg/ml, genetic background: wild type
# [20] = 0.86 µg/ml, genetic background: ΔmarA
# [21] = 0.86 µg/ml, genetic background: Δrob
# [22] = 0.86 µg/ml, genetic background: ΔsoxS
structure (smiles),measurement,setting,value
Cc1ncc([N+](=O)[O-])n1CCO [Metronidazole],promoter activity interaction Z-score,[1]; [7],0.0148 ± 0.051
same,promoter activity interaction Z-score,[1]; [8],0.993 ± 0.18
same,promoter activity interaction Z-score,[1]; [9],0.102 ± 0.12
same,promoter activity interaction Z-score,[1]; [10],0.194 ± 0.31
same,promoter activity interaction Z-score,[1]; [11],-0.197 ± 0.0096
same,promoter activity interaction Z-score,[1]; [12],-0.0386 ± 0.09
same,promoter activity interaction Z-score,[1]; [13],0.0596 ± 0.14
same,promoter activity interaction Z-score,[1]; [14],0.187 ± 0.31
same,promoter activity interaction Z-score,[1]; [15],-0.222 ± 0.18
same,promoter activity interaction Z-score,[1]; [16],0.706 ± 0.8
same,promoter activity interaction Z-score,[1]; [17],-0.0336 ± 0.17
same,promoter activity interaction Z-score,[1]; [18],0.0816 ± 0.12
same,promoter activity interaction Z-score,[1]; [19],0.191 ± 0.025
same,promoter activity interaction Z-score,[1]; [20],0.645 ± 0.49
same,promoter activity interaction Z-score,[1]; [21],0.143 ± 0.34
same,promoter activity interaction Z-score,[1]; [22],-0.0136 ± 0.22
same,promoter activity interaction Z-score,[2]; [7],-0.0559 ± 0.11
same,promoter activity interaction Z-score,[2]; [8],-0.0152 ± 0.0074
same,promoter activity interaction Z-score,[2]; [9],0.0206 ± 0.0032
same,promoter activity interaction Z-score,[2]; [10],-0.264 ± 0.11
same,promoter activity interaction Z-score,[2]; [11],-0.327 ± 0.068
same,promoter activity interaction Z-score,[2]; [12],-0.09496 ± 0.00031
same,promoter activity interaction Z-score,[2]; [13],-0.0735 ± 0.081
same,promoter activity interaction Z-score,[2]; [14],-0.0751 ± 0.037
same,promoter activity interaction Z-score,[2]; [15],-0.152 ± 0.26
same,promoter activity interaction Z-score,[2]; [16],-0.0333 ± 0.092
same,promoter activity interaction Z-score,[2]; [17],-0.000559 ± 0.02
same,promoter activity interaction Z-score,[2]; [18],-0.18 ± 0.06
same,promoter activity interaction Z-score,[2]; [19],-0.0833 ± 0.079
same,promoter activity interaction Z-score,[2]; [20],0.00541 ± 0.1
same,promoter activity interaction Z-score,[2]; [21],-0.0861 ± 0.014
same,promoter activity interaction Z-score,[2]; [22],-0.189 ± 0.084
same,promoter activity interaction Z-score,[3]; [7],0.217 ± 0.3
same,promoter activity interaction Z-score,[3]; [8],0.187 ± 0.0061
same,promoter activity interaction Z-score,[3]; [9],-0.155 ± 0.074
same,promoter activity interaction Z-score,[3]; [10],-0.0733 ± 0.12
same,promoter activity interaction Z-score,[3]; [11],-0.138 ± 0.22
same,promoter activity interaction Z-score,[3]; [12],-0.0604 ± 0.18
same,promoter activity interaction Z-score,[3]; [13],0.261 ± 0.17
same,promoter activity interaction Z-score,[3]; [14],0.2636 ± 0.0018
same,promoter activity interaction Z-score,[3]; [15],-0.0385 ± 0.54
same,promoter activity interaction Z-score,[3]; [16],0.144 ± 0.29
same,promoter activity interaction Z-score,[3]; [17],0.609 ± 0.017
same,promoter activity interaction Z-score,[3]; [18],0.11 ± 0.042
same,promoter activity interaction Z-score,[3]; [19],0.547 ± 0.5
same,promoter activity interaction Z-score,[3]; [20],1.12 ± 0.3
same,promoter activity interaction Z-score,[3]; [21],0.862 ± 0.19
same,promoter activity interaction Z-score,[3]; [22],0.815 ± 0.34
same,promoter activity interaction Z-score,[4]; [7],0.061 ± 0.23
same,promoter activity interaction Z-score,[4]; [8],0.425 ± 0.28
same,promoter activity interaction Z-score,[4]; [9],0.355 ± 0.21
same,promoter activity interaction Z-score,[4]; [10],-0.235 ± 0.13
same,promoter activity interaction Z-score,[4]; [11],0.165 ± 0.35
same,promoter activity interaction Z-score,[4]; [12],-0.111 ± 0.75
same,promoter activity interaction Z-score,[4]; [13],0.8 ± 0.29
same,promoter activity interaction Z-score,[4]; [14],0.979 ± 1.1
same,promoter activity interaction Z-score,[4]; [15],0.177 ± 0.99
same,promoter activity interaction Z-score,[4]; [16],0.7 ± 0.077
same,promoter activity interaction Z-score,[4]; [17],0.452 ± 0.054
same,promoter activity interaction Z-score,[4]; [18],-0.0713 ± 0.41
same,promoter activity interaction Z-score,[4]; [19],0.378 ± 0.83
same,promoter activity interaction Z-score,[4]; [20],0.776 ± 0.22
same,promoter activity interaction Z-score,[4]; [21],0.36 ± 0.24
same,promoter activity interaction Z-score,[4]; [22],0.489 ± 0.32
same,promoter activity interaction Z-score,[5]; [7],0.0487 ± 0.14
same,promoter activity interaction Z-score,[5]; [8],0.0513 ± 0.066
same,promoter activity interaction Z-score,[5]; [9],-0.047 ± 0.051
same,promoter activity interaction Z-score,[5]; [10],-0.0356 ± 0.017
same,promoter activity interaction Z-score,[5]; [11],-0.0569 ± 0.11
same,promoter activity interaction Z-score,[5]; [12],-0.088 ± 0.048
same,promoter activity interaction Z-score,[5]; [13],0.106 ± 0.0032
same,promoter activity interaction Z-score,[5]; [14],0.0415 ± 0.21
same,promoter activity interaction Z-score,[5]; [15],0.0827 ± 0.065
same,promoter activity interaction Z-score,[5]; [16],-0.0818 ± 0.06
same,promoter activity interaction Z-score,[5]; [17],0.0852 ± 0.18
same,promoter activity interaction Z-score,[5]; [18],0.0431 ± 0.011
same,promoter activity interaction Z-score,[5]; [19],0.036 ± 0.026
same,promoter activity interaction Z-score,[5]; [20],-0.085 ± 0.049
same,promoter activity interaction Z-score,[5]; [21],-0.132 ± 0.058
same,promoter activity interaction Z-score,[5]; [22],0.0974 ± 0.06
same,promoter activity interaction Z-score,[6]; [7],-0.237 ± 0.51
same,promoter activity interaction Z-score,[6]; [8],0.544 ± 0.53
same,promoter activity interaction Z-score,[6]; [9],-0.201 ± 0.23
same,promoter activity interaction Z-score,[6]; [10],0.183 ± 0.079
same,promoter activity interaction Z-score,[6]; [11],-0.938 ± 0.4
same,promoter activity interaction Z-score,[6]; [12],-0.0891 ± 0.26
same,promoter activity interaction Z-score,[6]; [13],0.158 ± 0.57
same,promoter activity interaction Z-score,[6]; [14],-0.129 ± 0.43
same,promoter activity interaction Z-score,[6]; [15],-0.953 ± 0.17
same,promoter activity interaction Z-score,[6]; [16],0.401 ± 1.3
same,promoter activity interaction Z-score,[6]; [17],-0.12 ± 0.26
same,promoter activity interaction Z-score,[6]; [18],-0.386 ± 0.015
same,promoter activity interaction Z-score,[6]; [19],0.119 ± 0.47
same,promoter activity interaction Z-score,[6]; [20],0.316 ± 0.49
same,promoter activity interaction Z-score,[6]; [21],-0.271 ± 1.3
same,promoter activity interaction Z-score,[6]; [22],0.345 ± 0.71
